# Compound activity from PubChem.
# KCNQ2 enhance = enhances the rat KCNQ2 potassium channel; CHO-K1 KCNQ2, FluxOR thallium flux fluorescence; stronger effect = higher value; actives 0.54% (n = 310,000); O88943; B-score at 10 µM;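 active = fluorescence ratio B-score at least 3 SD of library B-scores, with initial fluorescence B-score within 3 of them, cut at about 5.3 in these data; same plate scores as AID 2156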;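 also: B-score of peak minus minimum over baseline fluorescence ratio after K+ and Tl+ stimulus; positive B-score means potentiation of KCNQ2 with more thallium influx and brighter signal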
# Target sequence (O88943 whole entry, looked up): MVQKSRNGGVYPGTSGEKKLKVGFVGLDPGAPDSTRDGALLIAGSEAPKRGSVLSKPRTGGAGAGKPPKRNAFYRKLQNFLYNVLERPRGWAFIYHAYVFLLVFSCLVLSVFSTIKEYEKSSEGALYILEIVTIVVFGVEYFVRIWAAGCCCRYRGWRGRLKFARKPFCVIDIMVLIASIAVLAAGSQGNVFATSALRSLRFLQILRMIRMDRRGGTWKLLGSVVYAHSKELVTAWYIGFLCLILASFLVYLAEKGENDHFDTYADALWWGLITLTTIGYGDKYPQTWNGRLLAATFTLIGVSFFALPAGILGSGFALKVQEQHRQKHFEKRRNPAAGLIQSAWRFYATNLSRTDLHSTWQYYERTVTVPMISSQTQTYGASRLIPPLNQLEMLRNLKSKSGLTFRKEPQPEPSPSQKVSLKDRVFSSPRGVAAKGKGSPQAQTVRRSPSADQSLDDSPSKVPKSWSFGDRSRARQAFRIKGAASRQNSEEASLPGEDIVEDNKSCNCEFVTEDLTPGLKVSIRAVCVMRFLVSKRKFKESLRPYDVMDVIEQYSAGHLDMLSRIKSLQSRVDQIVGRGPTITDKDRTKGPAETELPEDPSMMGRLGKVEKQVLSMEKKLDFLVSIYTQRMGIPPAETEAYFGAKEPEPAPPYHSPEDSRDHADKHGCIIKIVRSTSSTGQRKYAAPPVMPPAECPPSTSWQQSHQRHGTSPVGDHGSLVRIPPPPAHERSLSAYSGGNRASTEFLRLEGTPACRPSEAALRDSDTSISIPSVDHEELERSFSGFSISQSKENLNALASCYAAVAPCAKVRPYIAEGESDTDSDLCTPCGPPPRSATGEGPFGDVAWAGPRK
# KCNQ2 inh = blocks the rat KCNQ2 potassium channel; O88943; CHO-K1 KCNQ2, FluxOR thallium flux, 20 min; stronger effect = lower value; B-score at 10 µM; actives 1.1% (n = 310,000);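 active = fluorescence ratio B-score at most minus 3 library SDs, with starting brightness B-score within 2 library SDs, cut at about -5.5 in these data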
# Active calls of the source: *; i = inactive; . = no result shown. Compounds with a hit are over-represented: about 1.6% of the library has one in this group of screens.
SMILES,KCNQ2 enhance,KCNQ2 inh
N=c1c2c(ncn1CCCO)Oc1c(ccc3ccccc13)C2c1ccccc1 (centres undefined),.,i
Cc1cccc(NC(=S)NC(=O)c2cccs2)n1,1.52,i
Cc1cccc2cc(CNCc3ccccc3)c(Cl)nc12,.,i
COC(=O)C1CN(C(=O)COc2ccc(Cl)cc2C)c2ccccc2O1 (centres undefined),-6.97,-6.97*
Cc1cc(C(=O)CSc2ccc(F)cc2)cc(C)c1OC(=S)N(C)C,-6.05,-6.05*
N#Cc1c(NCCCO)nc(-c2ccccc2)c2c1CCCC2,1.11,i
O=[N+]([O-])c1cc(CS(=O)(=O)Oc2ccc(Cl)cc2)c(O)c([N+](=O)[O-])c1,2.79,i
Cc1ccc(NC(=S)N2CCC(NC(=O)c3ccc(F)cc3)CC2)cc1,.,i
CCC(CC)C(=O)Oc1c(Sc2ccccc2[N+](=O)[O-])c(C)nn1C(C)(C)C,-6.01,-6.01*
COc1ccccc1OCCNC(=O)CNC(=O)c1ccc2c(c1)OCO2,0.26,i
CCCn1c(=O)c(C(=O)NCc2ccc3c(c2)OCO3)c(O)c2ccccc21,-5.87,-5.87*
O=C(Nc1cc(Cl)ccc1N1CCOCC1)c1cc2ccccc2o1,.,i
O=C(c1cccc(Cl)c1)N1CCC(=O)N(C(COCc2cccc(Cl)c2)Cc2ccccc2)CC1 (centres undefined),.,i
COC(=O)C(Cc1ccc(O)cc1)NC(=O)C1CCN(S(=O)(=O)c2ccc(C)cc2)CC1 (centres undefined),0.67,i
CN(C)Cc1c(O)ccc2ccccc12,.,i
CC1(C)Cc2cccc(OCC(=O)N3CCN(c4cccc(Cl)c4)CC3)c2O1,.,i
COc1ccc(C(=O)N(CCc2ccccc2)Cc2ccccc2)c(OC)n1,-7.72,-7.72*
COC(=O)C1=CN(Cc2ccc(OC)cc2)C=C(C(=O)OC)C1c1ccsc1,.,i
Cc1sc2nc[nH]c(=O)c2c1-c1ccc(F)cc1,1.07,i
Cc1ccc(S(=O)(=O)Nc2cccc3ncccc23)s1,5.98*,i
Cc1ccc(-c2c(C(=O)NCc3ccc(F)cc3)oc(=O)c3ccccc23)cc1,9.22*,i
O=C(CN1C(=O)CSc2ncccc21)Nc1ccccc1F,0.94,i
O=C(Nc1ccc(N2CCN(C(=O)c3ccco3)CC2)cc1)c1cccnc1Cl,.,i
Cc1cc(C)c2c(N)c(C(=O)N3CCc4ccccc4C3)sc2n1,-7.69,-7.69*
CCOC(=O)c1ccccc1NC(=O)CSc1nnc(COc2ccccc2C)n1C,-7.1,-7.1*
SMILES,KCNQ2 enhance,KCNQ2 inh
O=C(O)CCC(=O)NNc1nc(-c2ccccc2)c2cc(Cl)ccc2n1,.,i
Cc1cc(Cl)c(OCCCNC2CCCC2)c(Br)c1,2.86,i
COc1ccccc1C(=O)Nc1ccnn1C1CCN(C(=O)c2ccoc2C)CC1,0.23,i
C=CCN1C(=O)[C@@H]2Cc3c([nH]c4ccccc34)C(c3cc(OC)c(OC)c(OC)c3)N2C1=S (some centres undefined),-6.12,-6.12*
O=C(NC(=S)N(CCc1ccccc1)CCc1ccccc1)c1ccco1,16.4*,i
CCN(CC)S(=O)(=O)c1cccc(C(=O)Nc2ccc(S(=O)(=O)NC3=NCCCCC3)cc2)c1,1.34,i
COc1ccc(CNCc2cc3c(cc2[N+](=O)[O-])OCO3)cc1,1.41,i
Cc1cc(C)cc(NCc2cc3c(cc2[N+](=O)[O-])OCO3)c1,-6.23,-6.23*
O=C(c1ccccc1)c1sc(N2CCCCCC2)nc1-c1ccccc1,-6.17,-6.17*
COc1cccc(OC)c1C(=O)Nc1ccc(C(=O)c2ccncc2)cc1,1.06,i
CCOc1ccccc1C(=O)Nc1cccc2cccnc12,.,i
COc1ccc(-c2csc3ncnc(N4CCN(S(=O)(=O)c5ccc(Cl)s5)CC4)c23)cc1,-7.55,-7.55*
O=C(c1ccco1)N1CCN(c2ncnc3c2cnn3-c2ccccc2)CC1,0.79,i
COc1cccc(Nc2nc(N)c([N+](=O)[O-])c(N3CCOCC3)n2)c1,0.01,i
CC(=O)c1cccc(Nc2c3c(nc4ccccc24)CCC3)c1,.,i
CN(Cc1ccccc1)Cc1c(F)cccc1F,6.61*,i
Cc1ccccc1C(=O)Nc1cc(NC(=O)c2ccccc2C)cc(C(=O)O)c1,.,i
CC(=O)Nc1ccc(/C(C)=N/Nc2nc(N3CCOCC3)nc(N3CCOCC3)n2)cc1,.,i
CN(C(=O)Cn1nnc2ccccc2c1=O)C1CCCCC1,0.1,i
COc1ccc(-c2cc(C(F)(F)F)n3nc(C(=O)NCc4ccco4)cc3n2)cc1OC,-5.57,-5.57*
CCSc1nc(O)cc(=O)[nH]1,.,i
CCOC(=O)N1CCC(NC(=O)CSCc2cnn(-c3ccccc3)c2-n2cccc2)CC1,0.04,i
C=CCN1C(=O)c2ccccc2NC1c1ccc(Br)s1 (centres undefined),1.22,i
Cc1ccc2c(c1)N(C(=O)CCC(=O)Nc1ccccc1Cl)CC(C)O2 (centres undefined),0.01,i
COCCNC(=O)c1c(CS(=O)(=O)c2ccccc2)noc1C(=O)NCc1ccccc1,0.33,i
SMILES,KCNQ2 enhance,KCNQ2 inh
COc1ccc(CNC(=O)CSc2ncn[nH]2)cc1OC,.,i
N#Cc1cc([N+](=O)[O-])c(-n2nnc3ccccc32)c([N+](=O)[O-])c1,-5.73,-5.73*
CN(C)/N=C/C=C1\CCC/C(=C\c2ccc(F)c(F)c2)C1=O,-7.09,-7.09*
COc1ccc(CCC(=O)NC(C)c2ccccc2)cc1OC (centres undefined),0.93,i
CO/N=C/c1cc([N+](=O)[O-])ccc1Sc1ccc(C)cc1,-7.42,-7.42*
Cc1ccc(N2CC(NC(=O)C(=O)c3c(C)[nH]c4ccccc34)CC2=O)cc1C (centres undefined),2.12,i
COc1ccccc1Nc1nc(N)nc(CN2CCN(c3ccccc3F)CC2)n1,2.98,i
Cc1nn(Cc2ccc(C(=O)N3c4ccc(F)cc4CCC3C)o2)c(C)c1Br (centres undefined),-7.57,-7.57*
CCCCC(CC)CNC(=O)c1ccc2c(c1)OCO2 (centres undefined),-7.03,-7.03*
COc1ccccc1OCCNC(=O)c1ccc2c(c1)OCCO2,6.67*,i
Cc1cc(C)c(S(=O)(=O)c2cccc(Cl)c2)c(Cl)n1,.,i
COc1cc(COCC(O)CN2CCc3ccccc3C2)cc(OC)c1OC (centres undefined),0.05,i
C[C@@H](CN1C2=NC[C@H](Cc3ccc(O)cc3)N2C[C@H]1Cc1ccc(O)cc1)NC(=O)CCC1CCCCC1,.,i
CN1CCN(C(=O)c2ccc3c(c2)N(Cc2ccc(F)cc2)C(=O)c2ccccc2S3=O)CC1 (centres undefined),.,i
CCCC(=O)N1c2ccccc2C(=C2SC(C(=O)OC)=C(C(=O)OC)S2)C(=S)C1(C)C,-7.94,-7.94*
CCOC(=O)N1CC=C2C(C#N)=C(N)C(C#N)(C#N)[C@H](c3cccs3)C2C1 (some centres undefined),.,i
CN1CCN(S(=O)(=O)c2cccc(C(=O)Nc3cc(Cl)ccc3N3CCOCC3)c2)CC1,-7.48,-7.48*
CCOC(=O)c1c(NC(=O)c2ccccc2C(=O)O)sc2c1CCC2,1.7,i
CCOC(=O)c1c(NC(=O)CSc2nc3ccc(C)cc3[nH]2)sc2c1CC(C)(C)NC2(C)C,.,i
Cn1cccc1Cc1nnc(SCC(=O)NCc2ccco2)n1-c1ccc(F)cc1,0.07,i
COc1ccc(/C=C(/C(=O)Nc2ccccc2C(=O)N2CCCC2)c2ccccc2)cc1,-6.61,-6.61*
CCOC(=O)c1nn(-c2ccc(OCC)cc2)c2nc(-c3ccco3)c(C#N)c(=O)n12,.,i
CC(C)(C)OC(=O)N1CCC[C@H]1c1nnc(SCc2ccccc2)o1,.,i
CCCCNC(=S)Nc1ccc([N+](=O)[O-])cc1,12.3*,i
